According to PubChem BioAssay (NCATS):
Inconclusive results are not listed. Activity calls are given as the source filed them. Unless noted, the call rests on the fitted dose curve.

Key:
[1] = molecular target: Peroxisome proliferator-activated receptor delta (Homo sapiens) (UniProt Q03181); assay: qHTS assay for small molecule agonists of peroxisome proliferator-activated receptor delta signaling (AID 588534);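 further: 0% = DMSO basal wells and 100% = positive control agonist at 10 µM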
Summary of the method: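 Cell-based beta-lactamase reporter assay run in agonist mode: cells seeded and incubated 5 hrs at 37 C, compounds added and incubated 18 hrs at 37 C. CCF4 dye fluorescence read after 2 hrs at RT; EC50 and efficacy from Hill fits.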

[2] = qHTS assay for small molecule antagonists of peroxisome proliferator-activated receptor delta signaling (AID 588535); conditions: HEK293T PPARd-UAS-bla, beta-lactamase FRET ratio, 18 h; 460 nm channel;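 further: cells co-treated with a PPAR-delta agonist as stimulator during compound exposure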
Summary of the method: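 GeneBLAzer PPAR-delta-UAS-bla HEK293T cells in medium with 2% charcoal/dextran FBS were preincubated 5 hrs at 37 C, then given compounds, incubated 18 hrs at 37 C, and read by CCF4 beta-lactamase fluorescence; IC50 from Hill fits.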

[3] = molecular target: Vitamin D3 receptor (Homo sapiens) (UniProt P11473); assay: qHTS assay for small molecule antagonists of vitamin D receptor signaling (AID 588541);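 further: receptor activated by calcitriol during compound treatment; series mostly up to about 77 µM; on the % scale 0 is the no-effect control and ±100 the full control effect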
Sequence of Vitamin D3 receptor (Homo sapiens) (P11473 whole entry, looked up): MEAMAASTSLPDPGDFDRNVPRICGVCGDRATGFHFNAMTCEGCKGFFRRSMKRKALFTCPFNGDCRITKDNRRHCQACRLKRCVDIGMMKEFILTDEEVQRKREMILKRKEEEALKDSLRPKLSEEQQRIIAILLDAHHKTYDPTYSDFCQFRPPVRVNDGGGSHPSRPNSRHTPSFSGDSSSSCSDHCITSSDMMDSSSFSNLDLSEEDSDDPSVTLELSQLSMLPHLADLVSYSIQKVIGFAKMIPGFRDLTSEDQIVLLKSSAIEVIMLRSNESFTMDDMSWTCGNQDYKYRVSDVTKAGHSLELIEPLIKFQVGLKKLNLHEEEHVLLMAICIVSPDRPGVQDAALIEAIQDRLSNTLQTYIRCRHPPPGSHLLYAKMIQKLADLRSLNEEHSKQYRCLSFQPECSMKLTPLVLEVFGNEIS
Summary of the method: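 VDR-UAS-bla HEK293T cells (2000/well, 2% charcoal-stripped FBS) were treated with titrated compounds plus 1-alpha,25-dihydroxyvitamin D3 (50 nM or 3 nM final) for 16 h at 37 C. CCF4 beta-lactamase fluorescence was read; Hill fits gave IC50.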

[4] = molecular target: Vitamin D3 receptor (Homo sapiens) (UniProt P11473); assay: qHTS assay for small molecule agonists of vitamin D receptor signaling (AID 588543);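 further: 0% = DMSO basal and 100% = reference agonist control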
Summary of the method: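 qHTS in agonist mode: compound titrations stimulate a VDR-driven β-lactamase reporter in HEK293T cells over 16 h at 37 °C. Response normalized to 50 nM 1α,25-dihydroxyvitamin D3 = 100%, DMSO = 0%; Hill fitting gives EC50 and maximal response.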

[5] = molecular target: Thyroid hormone receptor beta (Homo sapiens) (UniProt P10828); assay: qHTS assay for small molecule agonists of thyroid hormone receptor beta signaling (AID 588545)
Sequence of Thyroid hormone receptor beta (Homo sapiens) (P10828 whole entry, looked up): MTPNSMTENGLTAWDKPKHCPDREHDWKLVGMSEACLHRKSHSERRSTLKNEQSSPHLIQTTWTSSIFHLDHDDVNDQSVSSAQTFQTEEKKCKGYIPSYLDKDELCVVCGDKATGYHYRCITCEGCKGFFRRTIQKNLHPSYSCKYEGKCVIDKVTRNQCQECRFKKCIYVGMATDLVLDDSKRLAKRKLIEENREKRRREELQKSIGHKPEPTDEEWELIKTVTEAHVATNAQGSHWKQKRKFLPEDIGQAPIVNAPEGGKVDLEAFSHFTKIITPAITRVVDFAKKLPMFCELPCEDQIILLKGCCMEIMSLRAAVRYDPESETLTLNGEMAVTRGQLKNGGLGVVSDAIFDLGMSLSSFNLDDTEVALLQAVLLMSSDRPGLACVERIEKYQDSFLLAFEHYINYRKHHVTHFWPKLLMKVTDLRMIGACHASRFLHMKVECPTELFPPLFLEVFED
Summary of the method: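 Agonist-mode beta-lactamase reporter assay, HEK 293 cells, 2% charcoal/dextran FBS; cells plated 4 hrs, compound 18 hrs at 37 C, CCF4 2 hrs RT. Normalized to 10 nM T3 (100%) and DMSO (0%); Hill fit gives EC50, efficacy.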

[6] = qHTS assay for small molecule antagonists of retinoid X receptor alpha signaling (AID 588546; active means well fitted inhibition curve with a large enough effect in the signal ratio, with a control signal flat, not every such curve was filed as active; the % refers to the signal ratio;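 further: cells stimulated with 9-cis-retinoic acid as agonist; on the % scale 0 is the no-effect control and ±100 the full control effect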); conditions: HEK293T RXRa-UAS-bla, beta-lactamase ratio, antagonist mode; measured here: W530 green channel, cytotoxicity proxy
Summary of the method: (§1)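 Beta-lactamase reporter inhibition, read as CCF4 fluorescence ratio (ex 405, em 460/530 nm) after 2 h at RT. HEK293T UAS-bla cells, 2500/well, were stimulated with 9-cis-RA at 500 or 100 nM final alongside test compound for 18 h at 37 C.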

[7] = molecular target: Retinoic acid receptor RXR-alpha (Homo sapiens) (UniProt P19793); assay: as above; conditions: HEK293T RXRa-UAS-bla, beta-lactamase ratio, antagonist mode
Sequence of Retinoic acid receptor RXR-alpha (Homo sapiens) (P19793 whole entry, looked up): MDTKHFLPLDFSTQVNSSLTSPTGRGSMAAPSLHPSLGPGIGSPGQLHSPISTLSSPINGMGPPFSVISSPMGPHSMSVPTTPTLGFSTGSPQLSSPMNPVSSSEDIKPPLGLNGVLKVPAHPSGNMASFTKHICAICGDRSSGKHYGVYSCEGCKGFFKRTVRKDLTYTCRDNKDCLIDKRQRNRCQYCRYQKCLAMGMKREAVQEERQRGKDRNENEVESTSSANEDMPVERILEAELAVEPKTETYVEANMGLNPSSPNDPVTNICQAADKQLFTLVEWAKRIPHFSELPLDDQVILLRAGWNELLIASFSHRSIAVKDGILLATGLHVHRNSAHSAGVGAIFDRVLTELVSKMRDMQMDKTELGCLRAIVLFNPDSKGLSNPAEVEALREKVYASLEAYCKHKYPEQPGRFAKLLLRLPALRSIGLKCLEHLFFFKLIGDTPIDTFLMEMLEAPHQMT
Summary of the method: as §1

[8] = molecular target: Thyroid hormone receptor beta (Homo sapiens) (UniProt P10828); assay: qHTS assay for small molecule antagonists of thyroid hormone receptor beta signaling (AID 588547; active means well fitted inhibition curve with a large enough effect in the signal ratio, with a control signal flat, not every such curve was filed as active; the % refers to the signal ratio;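 further: cells stimulated with 0.4 nM T3 agonist during compound exposure; series mostly up to about 77 µM; on the % scale 0 is the no-effect control and ±100 the full control effect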); conditions: TR-UAS-bla HEK293, beta-lactamase ratio, antagonist mode, 18 h
Summary of the method: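 TR-UAS-bla GripTite HEK293 cells in 2% charcoal/dextran FBS medium were preincubated 4 h at 37 C, given compound (0.59 nM to 92 uM) plus 0.4 nM T3 (final) for 18 h, then CCF4 for 2 h at RT; Hill fit gave IC50.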

[9] = qHTS assay for small molecule activators of the p53 signaling pathway (AID 651743; active means well fitted activation curve with a large enough effect in the signal ratio, not every such curve was filed as active; the % refers to the signal ratio; further: series mostly up to about 92 µM; % of control where 0% means no effect); conditions: HCT-116 p53RE-bla, beta-lactamase FRET ratio, 16 h; activation: stronger effect = higher value
Summary of the method: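 p53RE-bla HCT-116 cells with a stably integrated beta-lactamase reporter under p53 response elements were plated, rested 5 hours at 37 C/5% CO2, then exposed to compounds in DMSO for 16 hours at 37 C. LiveBLAzer B/G FRET substrate was read after 2 hours at room temperature.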

[10] = qHTS assay for small molecule activators of the nuclear factor-kappa B (NF-kB) signaling pathway (AID 651749; active means well fitted activation curve with a large enough effect in the signal ratio; the % refers to the signal ratio; further: series mostly up to about 77 µM; % of control where 0% means no effect); conditions: NF-kB-bla ME-180 cells, beta-lactamase FRET ratio, 16 h; activation: stronger effect = higher value
Summary of the method: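 ME-180 cells stably carrying a beta-lactamase reporter under an NF-kB response element were exposed to compound or DMSO vehicle for 16 hr at 37C, 5% CO2. Pathway activation was read by FRET, since reporter expression disrupts FRET.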

[11] = qHTS assay for environmental chemicals that activate the Aryl hydrocarbon Receptor (AhR) signaling pathway (AID 651777; active means well fitted curve in the direction sought with a large enough effect; an effect the other way counts as inactive or inconclusive; further: % of control where 0% means no effect; nearly all actives have a fitted effect of over 15% in size); conditions: 1A2-DRE human hepatoma cells, luciferase, 24 h; activation: stronger effect = higher value
Summary of the method: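 Concentration–response screening used 1,200 1A2-DRE cells per well, 24 hr compound exposure (37 C, 5% CO2), and One-Glo luminescence as the AhR-driven CYP1A2 reporter signal.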

[12] = molecular target: Peroxisome proliferator-activated receptor alpha (Homo sapiens) (UniProt Q07869); assay: qHTS assay for small molecule agonists of the peroxisome proliferator-activated receptor alpha (PPARalpha) signaling pathway (AID 651778; active means well fitted curve in the direction sought with a large enough effect; an effect the other way counts as inactive or inconclusive; further: % of control where 0% means no effect); conditions: PathHunter PPARalpha complementation, chemiluminescence, 6 h; max response: stronger effect = higher value
Sequence of Peroxisome proliferator-activated receptor alpha (Homo sapiens) (Q07869 whole entry, looked up): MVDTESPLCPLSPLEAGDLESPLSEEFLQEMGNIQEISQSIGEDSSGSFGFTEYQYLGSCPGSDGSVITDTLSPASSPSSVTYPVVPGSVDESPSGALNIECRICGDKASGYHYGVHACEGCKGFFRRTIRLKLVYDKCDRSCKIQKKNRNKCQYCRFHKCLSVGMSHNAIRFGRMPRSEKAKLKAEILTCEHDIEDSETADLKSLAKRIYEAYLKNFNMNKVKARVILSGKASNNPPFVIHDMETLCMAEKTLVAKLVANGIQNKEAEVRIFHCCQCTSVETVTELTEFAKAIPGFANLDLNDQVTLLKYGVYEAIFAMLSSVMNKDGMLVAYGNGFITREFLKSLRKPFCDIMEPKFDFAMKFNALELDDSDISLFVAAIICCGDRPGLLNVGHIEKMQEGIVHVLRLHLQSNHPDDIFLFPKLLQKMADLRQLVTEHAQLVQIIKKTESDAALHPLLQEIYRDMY
Summary of the method: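 Cells plated at 2,000/well and held overnight at 37 C, 5% CO2, then compound added by pin tool for 6 hr; after PathHunter detection reagent and 60 min at room temperature, chemiluminescence from enzyme complementation was read.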

[13] = qHTS assay for small molecule agonists of the antioxidant response element (ARE) signaling pathway measured by Nrf2-dependant transcriptional activity (AID 720636; active means well fitted curve in the direction sought with a large enough effect in the repeat runs; an effect the other way counts as inactive or inconclusive;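 further: HepG2 cells with an ARE-driven luciferase reporter; % of control where 0% means no effect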)
Summary of the method: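 Attachment 6 hr at 37 C, then compound versus DMSO vehicle for 16 hr in ARE-luc HepG2 cells (1% dialyzed FBS); luminescence recorded 30 min after ONE-Glo addition at room temperature.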

[14] = qHTS assay for small molecule agonists of the antioxidant response element (ARE) signaling pathway measured by Nrf2-dependant transcriptional activity - cell viability counter screen (AID 720653; active means well fitted curve in the direction sought with a large enough effect in the repeat runs; an effect the other way counts as inactive or inconclusive; further: on the % scale 0 is the no-effect control and ±100 the full control effect); conditions: ARE-bla HepG2 viability, CellTiter-Glo ATP luminescence, 16 h; max response: stronger effect = lower value
Summary of the method: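 ARE-bla HepG2 cells (2,000/well) rested 5 hrs at 37C/5% CO2, then exposed to compounds in DMSO for 16 hrs. Viability was read in the same wells as intracellular ATP by luminescence, 30 min at room temperature after reagent addition.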

[15] = qHTS assay for cell viability of HEK293 cells (AID 743288; active means well fitted curve in the direction sought with a large enough effect; an effect the other way counts as inactive or inconclusive; further: on the % scale 0 is the no-effect control and ±100 the full control effect; nearly all actives have a fitted effect of over 50% in size); conditions: ATP luminescence (CellTiter-Glo), 18 h; max response: stronger effect = lower value
Summary of the method: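 The Tox21 protocol used parental HEK293 cells treated for 18 h at 37 C with compounds delivered by pintool; ATP-coupled luminescence after 30 min at room temperature gave viability.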

[16] = qHTS assay for cell viability of the p53RE-bla HCT-116 cell line (AID 743292; active means well fitted curve in the direction sought with a large enough effect; an effect the other way counts as inactive or inconclusive; further: on the % scale 0 is the no-effect control and ±100 the full control effect; nearly all actives have a fitted effect of over 55% in size)
Summary of the method: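 Compound-exposed HCT-116 (p53RE-bla) cells, 4,000 per well, were kept 16 h at 37 C following a 5 h preincubation. Cell number was estimated from total ATP by CellTiter-Glo luminescence read after 30 min at room temperature.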

[17] = molecular target: Retinoic acid receptor RXR-alpha (Homo sapiens) (UniProt P19793); assay: qHTS assay for small molecule agonists of retinoid X receptor alpha signaling (AID 588544);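 further: 0% = DMSO basal wells and 100% = reference agonist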
[18] = molecular target: Glucocorticoid receptor (Homo sapiens) (UniProt P04150); assay: qHTS assay for small molecule agonists of glucocorticoid receptor signaling (AID 588532; active means well fitted curve in the direction sought with a large enough effect in the signal ratio, with a control signal flat; the % refers to the signal ratio;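 further: 100% = dexamethasone at 0.1 µM and 0% = DMSO only wells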); conditions: HeLa MMTV-bla, beta-lactamase ratio, agonist, 18 h; activation: stronger effect = higher value, percent of dexamethasone control, DMSO zero
Sequence of Glucocorticoid receptor (Homo sapiens) (P04150 whole entry, looked up): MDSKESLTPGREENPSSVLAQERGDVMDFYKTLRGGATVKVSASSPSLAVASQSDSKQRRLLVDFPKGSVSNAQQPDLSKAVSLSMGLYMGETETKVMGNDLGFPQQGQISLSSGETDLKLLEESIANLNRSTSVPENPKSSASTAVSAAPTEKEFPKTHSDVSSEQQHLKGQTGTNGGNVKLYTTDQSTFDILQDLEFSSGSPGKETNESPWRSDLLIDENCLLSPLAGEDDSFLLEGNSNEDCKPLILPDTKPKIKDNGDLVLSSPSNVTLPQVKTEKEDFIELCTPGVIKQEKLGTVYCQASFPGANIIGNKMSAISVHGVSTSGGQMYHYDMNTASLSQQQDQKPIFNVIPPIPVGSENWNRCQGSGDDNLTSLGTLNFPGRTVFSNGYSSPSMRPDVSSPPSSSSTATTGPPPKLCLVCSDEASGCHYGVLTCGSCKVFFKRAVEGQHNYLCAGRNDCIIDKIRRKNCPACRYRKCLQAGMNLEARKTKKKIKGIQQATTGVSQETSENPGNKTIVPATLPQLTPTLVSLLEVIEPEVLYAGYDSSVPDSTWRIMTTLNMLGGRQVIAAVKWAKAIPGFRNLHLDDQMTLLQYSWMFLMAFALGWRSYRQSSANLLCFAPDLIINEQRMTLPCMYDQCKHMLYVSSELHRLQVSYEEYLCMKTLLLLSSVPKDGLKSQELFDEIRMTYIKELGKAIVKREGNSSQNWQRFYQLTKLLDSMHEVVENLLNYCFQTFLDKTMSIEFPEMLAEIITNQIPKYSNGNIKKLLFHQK
Summary of the method: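 MMTV-bla HeLa, beta-lactamase reporter; medium with 1% charcoal/dextran-stripped FBS; cpds up to 92 uM, 18 h, 37 C; CCF4 readout 460/530 nm; Hill fit → EC50, efficacy vs 0.1 uM dexamethasone = 100%.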

[19] = molecular target: Glucocorticoid receptor (Homo sapiens) (UniProt P04150); assay: qHTS assay for small molecule antagonists of glucocorticoid receptor signaling (AID 588533; active means well fitted inhibition curve with a large enough effect in the signal ratio, with a control signal flat, not every such curve was filed as active; the % refers to the signal ratio)
Summary of the method: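 Antagonist-mode qHTS: compound titrations added to GRE-bla HeLa cells, then dexamethasone 2 nM final; 18 h, 37 C. CCF4 FRET fluorescence normalized to dexamethasone and DMSO; IC50 from Hill fit.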

[20] = molecular target: Nuclear receptor subfamily 1 group I member 2 (Rattus norvegicus) (UniProt Q9R1A7); assay: qHTS assay for small molecule activators of the rat pregnane X receptor (rPXR) signaling pathway (AID 651751; call rule not given here; further: 0% is about no effect); conditions: rPXR reporter cells, luciferase (One-Glo), 24 h
Sequence of Nuclear receptor subfamily 1 group I member 2 (Rattus norvegicus) (Q9R1A7 whole entry, looked up): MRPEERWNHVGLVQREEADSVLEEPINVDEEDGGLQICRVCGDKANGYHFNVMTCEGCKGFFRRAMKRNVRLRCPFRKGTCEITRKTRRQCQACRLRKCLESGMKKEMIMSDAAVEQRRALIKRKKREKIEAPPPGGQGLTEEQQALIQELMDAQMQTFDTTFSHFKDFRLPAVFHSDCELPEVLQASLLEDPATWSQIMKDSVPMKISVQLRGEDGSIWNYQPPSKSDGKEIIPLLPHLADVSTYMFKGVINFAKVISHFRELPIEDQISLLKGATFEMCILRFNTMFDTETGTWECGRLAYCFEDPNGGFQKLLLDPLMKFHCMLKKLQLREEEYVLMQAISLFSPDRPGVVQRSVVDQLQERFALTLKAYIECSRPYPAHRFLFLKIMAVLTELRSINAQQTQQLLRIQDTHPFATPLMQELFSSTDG

Sequence of Peroxisome proliferator-activated receptor delta (Homo sapiens) (Q03181 whole entry, looked up): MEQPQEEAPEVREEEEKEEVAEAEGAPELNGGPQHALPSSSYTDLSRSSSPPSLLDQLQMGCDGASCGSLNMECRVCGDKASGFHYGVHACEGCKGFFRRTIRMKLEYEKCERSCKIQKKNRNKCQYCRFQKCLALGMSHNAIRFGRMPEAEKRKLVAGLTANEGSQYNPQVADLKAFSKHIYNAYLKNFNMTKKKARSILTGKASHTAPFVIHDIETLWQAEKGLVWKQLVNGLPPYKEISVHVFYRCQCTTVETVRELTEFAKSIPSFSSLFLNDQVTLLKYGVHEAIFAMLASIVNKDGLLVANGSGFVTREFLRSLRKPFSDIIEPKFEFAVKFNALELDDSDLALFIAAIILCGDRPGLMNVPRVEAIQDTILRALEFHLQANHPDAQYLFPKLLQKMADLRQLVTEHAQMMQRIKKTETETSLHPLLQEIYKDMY

SMILES	outcome [1]	max response [2] [%]	Potency [3]	outcome [4]	Potency [5]	max response [6] [%]	max response [7]	activity change % (negative = inhibition) [8]	activation [9]	activation [10]	activation [11]	max response [12]	Potency [13]	max response [14]	max response [15]	Potency [16]	Potency [17]	activation [18]	Potency [19]	max response [20]
COC(=O)c1c(C(F)F)nc(C(F)(F)F)c(C2=NCCS2)c1CC(C)C	inactive	-95	inactive	inactive	inactive	-11.1	-17.3% (inactive)	-8.88% (inactive)	6.04% (inactive)	-2.57% (inactive)	2.1% (inactive)	-1.35% (inactive)	inactive	1.66% (inactive)	-8.01% (inactive)	inactive				
c1ccc2c(c1)[nH]c1ccccc12	inactive												inactive							
CC1(C)[C@H](C(=O)O[C@H](C#N)c2cccc(Oc3ccccc3)c2)[C@@H]1C=C(Br)Br	inactive	6.87			inactive				3.18% (inactive)		-1.98% (inactive)	-0.333% (inactive)	inactive	-10.6% (inactive)	-19% (inactive)	inactive	inactive			
CCC[CH2][Sn]([CH2]CCC)([CH2]CCC)[CH2]CCC	inactive	0.148	inactive	inactive	inactive	6.88		-9.45% (inactive)	-3.46% (inactive)	1.03% (inactive)	0.926% (inactive)	-1.25% (inactive)	inactive	1.93% (inactive)	-5.3% (inactive)	inactive		-2.61% (inactive)	inactive	8.28% (inactive)
CCNS(=O)(=O)C(F)(F)C(F)(F)C(F)(F)C(F)(F)C(F)(F)C(F)(F)C(F)(F)C(F)(F)F	inactive	-20.7	inactive	inactive	inactive	-8.67	6.49% (inactive)	23.1% (inactive)			1.24% (inactive)	5.8% (inactive)	inactive		-20.2% (inactive)	inactive	inactive			2.04% (inactive)
CCCCOC(=O)c1ccccc1C(=O)O	inactive	23.7			inactive	2.69	13.7% (inactive)	6.47% (inactive)	-2.82% (inactive)	1.8% (inactive)	-4.01% (inactive)	0.528% (inactive)	inactive	18.5% (inactive)	6.89% (inactive)		inactive			-8.39% (inactive)
